Source: PubChem BioAssay (several laboratories)
S1P2 antag: S1P2 (human) receptor antagonism; cell-based S1P2 antagonist assay, inhibition at 5 uM; inhibition, % at 5 µM; hit rate 0.21% among 97,000; AID 736; in the data active means inhibition above about 45%;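 further: CRE beta-lactamase reporter cells expressing human S1P2 stimulated with S1P; 0% = agonist at EC80 alone and 100% = agonist plus reference antagonist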
Smad3 FoxH1 inh: blocks human Smad3 binding to FoxH1 peptide | TR-FRET Smad3/Dy647-FoxH1 peptide binding, europium anti-His | inhibition, % at 25 µM | hit rate 0.29% among 88,000 | AID 630;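 active means compounds that reduce the energy-transfer binding signal between the protein and its labelled peptide by more than half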;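 further: 0% = Smad3 plus labelled peptide maximal FRET and 100% = peptide-only background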
Target sequence (P84022 whole entry, looked up): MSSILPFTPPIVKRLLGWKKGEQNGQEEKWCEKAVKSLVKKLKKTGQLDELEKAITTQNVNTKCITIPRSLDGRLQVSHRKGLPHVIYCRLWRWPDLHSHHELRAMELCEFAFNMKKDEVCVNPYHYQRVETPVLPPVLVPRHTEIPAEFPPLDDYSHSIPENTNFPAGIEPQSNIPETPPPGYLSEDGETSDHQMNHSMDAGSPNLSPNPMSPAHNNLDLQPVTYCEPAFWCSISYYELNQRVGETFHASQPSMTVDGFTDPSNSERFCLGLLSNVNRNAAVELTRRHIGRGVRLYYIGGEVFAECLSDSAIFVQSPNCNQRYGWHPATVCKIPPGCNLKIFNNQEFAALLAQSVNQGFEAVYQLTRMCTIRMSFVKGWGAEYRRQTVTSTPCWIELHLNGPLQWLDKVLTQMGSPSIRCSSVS
GALR2 blocker: GALR2 (human) receptor antagonism; GALR2-expressing cells, antagonist mode; inhibition, % at 4 µM; hit rate 0.39% among 140,000; AID 828; in the data active means inhibition above about 27%;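 further: cells stimulated with galanin 1-16 at roughly its EC80; 0% = agonist challenge control and 100% = basal control without agonist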
GALR2 agonist: agonists of human galanin receptor 2 (GALR2) | O43603 | GALR2-expressing cells, agonist activation read-out | activation, % (test concentration not listed) | hit rate 0.48% among 140,000 | AID 803; in the data active means activation above about 5%, passing the limit was not always enough;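 further: 0% = vehicle buffer wells and 100% = reference agonist at full effect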
S1P2 agonist: activates the human S1P2 receptor; O95136; S1P2-expressing cell line, agonist reporter read-out; activation, % at 4.5 µM; hit rate 0.46% among 97,000; AID 729; in the data active means activation above about 16%;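 further: 0% = vehicle low control and 100% = maximal reference agonist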
MT1-MMP txn act: MT1-MMP promoter transcription activation; hit rate 0.16% among 86,000; activation factor at 10 µM; HT1080 MT1-MMP promoter luciferase reporter, luminescence, overnight; hits give high values; AID 750;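 active means activation factor of at least 2 for MT1-MMP transcription at 10 µM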
* marks the source's active call; other numbers are inactive results; [ ] = another dose, or the depositor's remark. An excerpt weighted towards active compounds, which were near 1.4% of everything screened.

Results for Oc1ccc(Cc2cc(Cl)cc(Cl)c2O)cc1Cl ?
Smad3 FoxH1 inh: 7.6

Results for Clc1cccc2sc(N3CCOCC3)nc12 ?
S1P2 antag: 2.3; Smad3 FoxH1 inh: 4.3; GALR2 blocker: -1.7; GALR2 agonist: -1.6; S1P2 agonist: -5.4; MT1-MMP txn act: 2.1*

Results for C/C(=N/NC(=O)c1ccncc1)c1cc2ccc(O)cc2oc1=O ?
GALR2 blocker: -24.1; GALR2 agonist: 7.5*

Results for NS(=O)(=O)c1ccc(NC(=O)Nc2ccccc2F)cc1 ?
Smad3 FoxH1 inh: 3.7

What do the screens show for `O=C(N/N=C/C=C/c1ccccc1)C(O)c1ccccc1` (centres undefined)?
S1P2 antag: 9.0; GALR2 blocker: 30.1*; GALR2 agonist: -5.1; S1P2 agonist: -4.5

Results for CCOC(=O)c1cc2c(=O)n3ccccc3nc2n(Cc2ccccc2)c1=N ?
S1P2 antag: -12.6; Smad3 FoxH1 inh: 15.3; GALR2 blocker: -1.6; GALR2 agonist: -1.2; S1P2 agonist: 3.1; MT1-MMP txn act: 1.1

How did CCOC(=O)CN(C(=O)CSc1nnc(CNc2ccc(F)cc2)n1C)c1ccccc1 do in these assays?
S1P2 antag: -2.4; Smad3 FoxH1 inh: -12.4; GALR2 blocker: -3.3; GALR2 agonist: -1.0; S1P2 agonist: -6.4; MT1-MMP txn act: 1

What do the screens show for `CCC1(C)N=C(c2ccc3c(c2)OCO3)CC(c2ccccc2O)N1` (centres undefined)?
S1P2 antag: 2.7; Smad3 FoxH1 inh: 4.1; GALR2 blocker: 6.2; GALR2 agonist: -2.6; S1P2 agonist: -4.4; MT1-MMP txn act: 2.4*

Results for COC(=O)c1nn(-c2ccccc2)ccc1=O ?
S1P2 antag: -10.1; Smad3 FoxH1 inh: 9.1; GALR2 blocker: 3.6; GALR2 agonist: 0.3; S1P2 agonist: -4.4; MT1-MMP txn act: 1.2

What do the screens show for `Cc1c(C(=O)N/N=C/c2ccccc2)[nH]c2ccc(Cl)cc12`?
GALR2 blocker: 3.7; GALR2 agonist: -0.6

What do the screens show for `CCN(CC)S(=O)(=O)c1ccc(Cl)c(NC(=O)COc2ccccc2[N+](=O)[O-])c1`?
GALR2 blocker: 12.0; GALR2 agonist: 0.3

How did CC1(C)CC(=O)C=C(Nc2ccc(C(=O)O)cc2)C1 do in these assays?
S1P2 antag: -8.7; Smad3 FoxH1 inh: -3.0; GALR2 blocker: 7.7; GALR2 agonist: -0.1; S1P2 agonist: -2.8; MT1-MMP txn act: 1.1

What do the screens show for `O=C(O)CSCCc1ccccc1`?
Smad3 FoxH1 inh: -16.3

How did Cn1nc(CC(=O)NCc2ccc(C(F)(F)F)cc2)c2ccccc2c1=O do in these assays?
S1P2 antag: 62.1*; Smad3 FoxH1 inh: 3.9; GALR2 blocker: 16.9; GALR2 agonist: -3.1; S1P2 agonist: -3.5; MT1-MMP txn act: 1.1

What do the screens show for `CCc1ccccc1NC(=O)/C(=C/c1ccco1)c1ccccc1`?
S1P2 antag: -4.5; Smad3 FoxH1 inh: 80.7*[fluorescence artefact?]; GALR2 blocker: -5.1; GALR2 agonist: -1.4; S1P2 agonist: 0.9; MT1-MMP txn act: 0.9

What do the screens show for `CCC(C)n1c(NC(=O)c2ccccc2)c(C#N)c2nc3ccccc3nc21` (centres undefined)?
S1P2 antag: -76.8; Smad3 FoxH1 inh: 4.1; GALR2 blocker: 1.6; GALR2 agonist: 33.8*; S1P2 agonist: 55.9*; MT1-MMP txn act: 1.1

What do the screens show for `CC(=O)Nc1nc2n(n1)C(c1ccc(Cl)cc1)C=C(C)N2` (centres undefined)?
S1P2 antag: 11.0; Smad3 FoxH1 inh: 63.3*; GALR2 blocker: 2.6; GALR2 agonist: 0.0; S1P2 agonist: -2.9; MT1-MMP txn act: 1.1

What do the screens show for `O=C(N/N=C/C=C/c1ccco1)C(O)c1ccccc1` (centres undefined)?
S1P2 antag: 12.4; GALR2 blocker: 10.5; GALR2 agonist: -2.4; S1P2 agonist: -2.1

Results for Cc1c(C(=O)Nc2ccc(OC(F)(F)F)cc2)sc2nc3n(c(=O)c12)CCC3 ?
S1P2 antag: 57.7*; GALR2 blocker: 15.3; GALR2 agonist: -0.6; S1P2 agonist: -4.3

What do the screens show for `COc1cccc2c1C(=O)c1c(O)c3c(c(O)c1C2=O)C[C@@](O)(C(C)=O)C[C@@H]3O[C@H]1C[C@H](N)[C@H](O)[C@H](C)O1`?
GALR2 blocker: 98.2*; GALR2 agonist: -2.0; MT1-MMP txn act: 0.3

Results for CCCOc1ccc(CSc2nc3ccccc3[nH]2)cc1 ?
S1P2 antag: 48.4*; GALR2 blocker: 2.6; GALR2 agonist: -0.6; S1P2 agonist: -7.9

What do the screens show for `O=C(NCC1(c2ccccc2)CCCC1)C(=O)NCC1(c2ccccc2)CCCC1`?
S1P2 antag: -11.7; Smad3 FoxH1 inh: -2.6; GALR2 blocker: 4.7; GALR2 agonist: -0.2; S1P2 agonist: 0.0; MT1-MMP txn act: 1.1

Results for COc1ccc(C(c2c[nH]c3ccccc23)c2c[nH]c3ccccc23)cc1O ?
S1P2 antag: 5.1; Smad3 FoxH1 inh: -4.3; GALR2 blocker: -5.9; GALR2 agonist: -1.2; S1P2 agonist: 88.7*

Results for Cc1cc(/C=N/n2cnnc2)c(C)n1-c1ccc(OCc2ccc(F)cc2)cc1 ?
S1P2 antag: 69.2*; Smad3 FoxH1 inh: 9.4; GALR2 blocker: 7.1; GALR2 agonist: -0.3; S1P2 agonist: -5.0; MT1-MMP txn act: 1.2

Results for COc1cccc(/C=N/NC(=O)c2nc(-c3ccccc3)cc(-c3ccccc3)n2)c1 ?
S1P2 antag: 46.8*; GALR2 blocker: -4.3; GALR2 agonist: -0.9; S1P2 agonist: -3.7

Results for CC(C)C(O)(C(C)C)C(C)C ?
Smad3 FoxH1 inh: -5.5

What do the screens show for `O=C(CCC(=O)Nc1nnc(C2CCCCC2)s1)NCC1CCCO1` (centres undefined)?
S1P2 antag: 0.4; Smad3 FoxH1 inh: 80.7*; GALR2 blocker: -24.5; GALR2 agonist: -0.4; S1P2 agonist: -1.2; MT1-MMP txn act: 1

Results for Cc1ccc2nc(-c3ccc(NS(=O)(=O)c4ccc(F)c(F)c4)cc3)sc2c1 ?
GALR2 blocker: 4.9; GALR2 agonist: 2.3

Results for CN1CCN(c2ccc3nc(-c4ccc5nc(-c6ccc(O)cc6)[nH]c5c4)[nH]c3c2)CC1 ?
Smad3 FoxH1 inh: 11.3

Results for COCCn1c(N)c(C(=O)NCC2CCCO2)c2nc3ccccc3nc21 (centres undefined) ?
S1P2 antag: -18.8; Smad3 FoxH1 inh: 11.7; GALR2 blocker: 3.3; GALR2 agonist: 5.0; S1P2 agonist: 5.6; MT1-MMP txn act: 1.1

How did CCOC(=O)c1c2c(n(C)c1C)C(=O)C(=O)c1ccc(Br)cc1-2 do in these assays?
S1P2 antag: -3.6; Smad3 FoxH1 inh: 68.3*[fluorescence artefact?]; GALR2 blocker: 2.5; GALR2 agonist: -1.2; S1P2 agonist: -5.2; MT1-MMP txn act: 0.7

Results for O=C1NC(=S)S/C1=C/c1ccc(N2CCOCC2)o1 ?
GALR2 blocker: 6.4; GALR2 agonist: -0.5

Results for CC(C)C1=C[C@@]23CC[C@@H]4[C@](C)(CCC[C@@]4(C)C(=O)O)[C@@H]2C[C@@H]1[C@H](C(=O)O)[C@@H]3C(=O)O ?
Smad3 FoxH1 inh: 86.8*

What do the screens show for `COc1ccc(C2C=C(c3cccs3)Nc3nc(CCCO)nn32)cc1` (centres undefined)?
S1P2 antag: 37.2; Smad3 FoxH1 inh: -2.8; GALR2 blocker: 29.7*; GALR2 agonist: -2.4; S1P2 agonist: -13.6; MT1-MMP txn act: 0.9

How did O=C(O)[C@@H]1[C@H]2C[C@H]([C@@H](Br)[C@H]2N2C(=O)CCC2=O)[C@@H]1C(=O)O do in these assays?
Smad3 FoxH1 inh: 11.8

What do the screens show for `O=C(O)C/C=C/CC(=O)O`?
Smad3 FoxH1 inh: -7.0

Results for Cn1cnc([N+](=O)[O-])c1Sc1nc(N)nc2c1ncn2[C@@H]1C[C@H](O)[C@@H](CO)O1 ?
Smad3 FoxH1 inh: 7.6
